# Sampled rows, rich in hits. Any-hit rate of the full collection: about 5.4%.
# AHR act – AHR activators, primary screen, cell-based, luminescence, luciferase reporter, human; Aryl hydrocarbon receptor (Homo sapiens), P35869; AHR-responsive luciferase reporter cells; activation, % at 5 µM; hit rate 2.5% among 320,000; in the data active means activation above about 47%
# NR0B1 inh – DAX1 (NR0B1) inhibitors, primary screen, cell-based, HEK293, Gal4-DAX1, luciferase luminescence; Nuclear receptor subfamily 0 group B member 1 (Homo sapiens), P51843; HEK293 Gal4-DAX1 luciferase reporter; inhibition, % at 6.75 µM; hit rate 0.99% among 340,000; AID 504766, 2011;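 active means inhibition above the mean over all tested compounds plus 3 SD, cut at about 4.2% in these data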;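 further: inhibition shows as a rise in luminescence from relieved DAX1 repression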
# HSF1 inhib – HSF1 inhibitors in luciferase reporter cells, primary screen, cell-based, NIH3T3, luminescence. NIH3T3-HGL HSE-luciferase, MG132-induced, luminescence 8 h; hits give low values. activity change, negative = inhibition, % at 7.5 µM (by protocol). hit rate 0.77% among 300,000;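 active means more than half of replicate wells show activity change below -50%, luminescence cut by over half; inconclusive means some wells, but at most half, below -50%; inactive means no replicate well below -50%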;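 further: luciferase reports HSF-1 transcriptional activity via heat shock element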
# HSF1 activator – HSF-1 activators, primary screen, NIH3T3-HGL cells, MG132 stress, luminescence, single point; NIH3T3-HGL HSF-1 luciferase reporter, 8 h; 100% = twice DMSO control signal; activation, % at 9 µM; hit rate 1.7% among 300,000; AID 504408, 2011;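 active means mean replicate activation of at least 50% with a set share of replicates each reaching 50%; inconclusive means only one of those two conditions met; inactive means mean below 50% and too few replicates reaching it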
# FXN GAA850 act – FXN promoter activators, primary screen, cell-based, luciferase luminescence, HEK293 lucGAA850; HEK293 lucGAA850 FXN promoter luciferase reporter, 24 h; percent of 10 µM SAHA response; activation, % at 6 µM; hit rate 0.56% among 360,000;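 active means activation above the average of all compounds screened plus 3 SD, cutoff fixed separately per campaign, cut at about 7.5% in these data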
# Numbers stand for hits; - = inactive; ? = inconclusive; . = no result shown.
SMILES,AHR act,NR0B1 inh,HSF1 inhib,HSF1 activator,FXN GAA850 act
Cc1ccc(S(=O)(=O)N2CCCC2)cc1C(=O)N1CCN(Cc2ccccc2)CC1,-,-,-,-,-
COc1ccc(CCNc2ccc(C(=O)O)cc2[N+](=O)[O-])cc1OC,-,-,-,-,-
CNC(=O)C1CCN(S(=O)(=O)c2c(C)noc2/C=C/c2ccc(OC)cc2)CC1,-,-,-,-,-
CC1CCN(CCc2nc3cc(NC(=O)Nc4ccccc4)ccc3n2C)CC1,-,-,-,177,-
Cc1ccc(SCCSc2nc(C)cc(=O)[nH]2)cc1,-,5.0,-,-,-
CC(C)N(Cc1ccccc1)C(=O)CN1C(=O)COc2ccc(S(=O)(=O)N3CCCCCC3)cc21,-,-,-,-,-
Clc1ccc(C2=CC(c3ccco3)n3ncnc3N2)cc1 (stereo not given),71,-,-,-,-
COc1ccc(-c2sc3ccc(OC)cc3c2-c2ccc(O)cc2)cc1,64.8,-,.,.,-
Cc1cccc(C)c1NC(=S)NC(=O)c1ccc(Br)o1,69,-,-,-,-
Brc1ccc2[nH]c3c(c2c1)CCC3,-,-,-,-,-
O=C(Nc1ccccc1)O[C@@H]1C[C@H]2CCC(=O)N3CC[C@@H](C1)[C@@H]23,-,.,-,-,.
CC(C)C(NS(=O)(=O)c1ccc2c(c1)OCCCO2)C(=O)O (stereo not given),-,-,-,-,-
CN(C)c1ccc(CNc2ccc3c(c2)ncn3C(C)(C)C)cc1,-,-,-53.9,-,-
COc1ccc(NC(C)=O)cc1NC(C)C(=O)Nc1ccccc1F (stereo not given),-,5.7,-,-,-
COc1ccccc1-c1nc(C(N)=O)c2[nH]c(=O)n(-c3cccc(C)c3)c2n1,66.0,-,-,-,-
COC(=O)C/C=C/[C@@H](C)[C@@H](/C=N/OCC[C@@H]1C=C[C@H](OC(C)=O)[C@@H](COC(C)=O)O1)NS(=O)(=O)c1ccc(C)cc1,-,.,-,-,.
Clc1nssc1=Nc1ccc(Br)cc1,.,-,-,-,-
O=C(Nc1cccc(Cl)c1)NC1CCS(=O)(=O)C1 (stereo not given),-,-,-,-,-
COc1ccc(C2=CC(c3ccco3)n3ncnc3N2)cc1 (stereo not given),.,-,.,.,-
Cc1ccc(NCC(=O)Nc2cccc(F)c2)cc1S(=O)(=O)N1CCCCCC1,-,-,-,-,-
O=C(NNc1c2ccccc2nc2ccccc12)c1ccccc1Cl,58,-,-,-,-
Cc1cccc(NC(=S)NC(=O)c2ccc(Br)o2)c1C,-,-,-,92,-
Cc1cc(C(=O)COC(=O)c2n[nH]c3ccccc23)c(C)n1CC1CCCO1 (stereo not given),-,-,-80,-,-
O=S(=O)(NCC(c1ccccc1)N1CCC(O)CC1)c1ccc(Cl)cc1 (stereo not given),-,-,-,-,-
COc1ccc(OC)c(NC(=O)c2sc3nc(Cc4ccccc4)cc(C(F)(F)F)c3c2N)c1,-,-,-,-,-
SMILES,AHR act,NR0B1 inh,HSF1 inhib,HSF1 activator,FXN GAA850 act
C=CCn1c(=O)c(C(=O)NCCc2ccc(Cl)cc2)c(O)c2cc(OC)c(OC)cc21,-,-,-,-,-
CN(C)S(=O)(=O)c1ccc(C(=O)OCCCN=C2NS(=O)(=O)c3ccccc32)cc1,-,4.4,-67,-,-
Nc1nc(SCC(=O)c2c(N)n(Cc3ccccc3)c(=O)[nH]c2=O)n[nH]1,-,-,.,.,-
O=C1C(SCCO)=C(SCCO)C(=O)c2ccccc21,58,-,.,.,-
CC(NC(=O)C12CC3CC(CC(O)(C3)C1)C2)c1ccccc1 (stereo not given),-,5.7,-,-,-
O=C(CCc1ccccc1)NC(=S)Nc1ccccc1Br,-,8.4,-,-,-
CC(C)(C)C1COc2ccccc2N1C(=O)c1cccc(Cl)c1 (stereo not given),-,-,-,-,-
CCCNC(=O)COc1coc(CN2CCN(c3ccccc3F)CC2)cc1=O,-,-,-,-,-
O=C(Nc1ccc2c(c1)OCCO2)c1cc2sccc2n1Cc1ccc(F)cc1,64,-,-,-,-
Clc1ccccc1CSc1cc2c(nn1)-c1ccccc1CC2,72.4,-,-,-,-
O=C(/C=C/c1ccc([N+](=O)[O-])cc1)N1CCN(Cc2ccccc2)CC1,-,-,-,-,-
Cc1ccc(/C=C/C(=O)OCC(=O)NC(=O)NCc2ccco2)cc1,-,-,.,.,-
COc1cc(Cl)ccc1NC(=O)COc1ccccc1C(=O)NN,77,-,-,-,-
Cc1ccc(C)c(/C=C/C(=O)c2ccccc(=O)c2O)c1,-,-,-,?,-
CC1Cc2cc(C(=O)O)ccc2O1 (stereo not given),-,-,-,-,-
O=C(CSc1nncc2ccccc12)Nc1ccc(C(=O)O)cc1,-,-,-,-,-
CCC(C)(C)NC(=O)C(c1ccc(OC)cc1)N(C(=O)CCC(=O)Nc1cc(C)on1)c1ccc(F)cc1 (stereo not given),-,-,-,-,-
Cc1ccc(CNC(=O)Nc2cccs2)cc1,-,-,-,73.2,-
Cc1cc(=O)[nH]c(N/N=C/c2c[nH]c3ccccc23)n1,-,-,-,-,-
COc1ccc(S(=O)(=O)Nc2nc3c(s2)CCCC3)cc1,-,-,-,-,-
CCn1nc(C)cc1C(=O)Sc1ccc(Cl)cc1Cl,-,-,-,52,-
Fc1ccc(Sc2nc(-c3ccccc3)nnc2C(F)(F)F)cc1,-,-,-,66.5,-
C=CCN1C(=O)c2ccc(C(=O)N3CCN(S(=O)(=O)c4ccc(C(C)C)cc4)CC3)cc2C1=O,-,4.4,-,-,-
COc1ccccc1S(=O)(=O)N(C)C[C@@H]1OCc2cn(nn2)CCCC(=O)N([C@H](C)CO)C[C@H]1C,.,-,.,.,-
CC(=O)NC(c1ccc(C)cc1)c1cc(Cl)c2cccnc2c1O (stereo not given),.,-,-83.2,-,-
SMILES,AHR act,NR0B1 inh,HSF1 inhib,HSF1 activator,FXN GAA850 act
O=C(CNc1ccccc1)c1ccc([N+](=O)[O-])cc1,63,-,-,-,-
CCc1ccc(/C(C)=N/NS(=O)(=O)c2ccc(OC)cc2)s1,.,-,-,-,-
Cc1ccsc1-c1ccnc(-n2cccc2)n1,67,-,-,-,-
COc1ccc(-c2sc(Nc3ccccc3)n[n+]2-c2ccccc2)cc1Br,64.3,-,.,.,-
N/C(Cc1nc(-c2ccc(Br)cc2)cs1)=N\O,54,-,-,55,-
CCOc1ccc(NC(=S)Nc2cc(-c3ccccc3)[nH]n2)cc1,78,-,-,-,-
Oc1ccc(Cl)cc1C1=NNC(c2ccc(Cl)cc2)C1 (stereo not given),77,-,-,-,-
c1ccc(SCc2nc3ccccc3s2)nc1,-,-,-,-,-

# Compound activity: PubChem, several laboratories
